From PubChem BioAssay AID1345085 (National Center for Advancing Translational Sciences (NCATS), 2018)
Inconclusive results are not listed. Active and inactive are the calls of the source. Calls follow the shape of the dose curve; as a rule, active = well fitted cell-killing curve with a large enough effect; inconclusive = small, poorly fitted or top-dose-only effect, or effect the other way; inactive = no such curve, though single readings can be large or run the other way.

Tested on: Tov-21-G
Experiment: Confirmatory qHTS for gynecologic anti-cancer compounds from libraries of approved drugs and bioactive compounds; also: nearly all actives have a fitted effect of over 55% in size
Conditions: gynecologic cancer cell panel viability, ATPlite luminescence, 48 h; series mostly up to 57.7 µM
How it was run: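 1,000 cells/well; 16 h pre-incubation 37 C, 5% CO2; pin-transferred cpd in DMSO, 11 conc (1:3), 57.5 uM–0.977 nM; 48 h; ATPlite, 15 min RT; luminescence → IC50.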
Potency is read from the fitted curve at half-maximal effect.

Row | Compound | Potency
1 | NC1(c2ccc(-c3nc4ccn5c(=O)[nH]nc5c4cc3-c3ccccc3)cc2)CCC1 | inactive
2 | Cc1nc(N)ncc1-c1nc(N2CCOCC2)c2sc(C(C)(C)O)cc2n1 | 1530 nM (active)
3 | CC(C)C[C@H](NC(=O)[C@@H](NC(=O)c1cccc(-c2ccccc2)n1)[C@@H](C)O)B(O)O | 1720 nM (active)
4 | CN[C@@H](C)C(=O)N[C@H]1CN(C(=O)CC(C)C)CC[C@H]2CC[C@@H](C(=O)NC(c3ccccc3)c3ccccc3)N2C1=O | 21700 nM (active)
5 | CCN1CCN(Cc2ccc(Nc3ncc(F)c(-c4cc(F)c5nc(C)n(C(C)C)c5c4)n3)nc2)CC1 | 2730 nM (active)
6 | Cc1nc(NC(=O)N2CCCC2C(N)=O)sc1-c1ccnc(C(C)(C)C(F)(F)F)c1 (stereo not drawn) | 10900 nM (active)
7 | Cc1cnc(Nc2cccc(CN3CCOCC3)c2)nc1Nc1cccc(S(=O)(=O)NC(C)(C)C)c1 | 3060 nM (active)
8 | C=CC(=O)Nc1cccc(Oc2nc(Nc3ccc(N4CCN(C)CC4)cc3)ncc2Cl)c1 | 3850 nM (active)
9 | CC(Oc1cc(-n2cnc3ccc(CN4CCN(C)CC4)cc32)sc1C(N)=O)c1ccccc1C(F)(F)F (stereo not drawn) | 27300 nM (active)
10 | CC(=O)c1cnc2ccc(-c3cc(Cl)c(O)c(Cl)c3)nc2c1NC1CCC(CN(C)C)CC1 (stereo not drawn) | 559 nM (active)
11 | CN(C)CCC(CSc1ccccc1)Nc1ccc(S(=O)(=O)NC(=O)c2ccc(N3CCN(Cc4ccccc4-c4ccc(Cl)cc4)CC3)cc2)cc1[N+](=O)[O-] (stereo not drawn) | 13700 nM (active)
12 | O=C(NOC[C@H](O)CO)c1ccc(F)c(F)c1Nc1ccc(I)cc1F | 1720 nM (active)
13 | COc1cc(Nc2c(C#N)cnc3cc(OCCCN4CCN(C)CC4)c(OC)cc23)c(Cl)cc1Cl | 1720 nM (active)
14 | CNC1CCC(N(Cc2cccc(-c3ccncc3)c2)C(=O)c2sc3ccccc3c2Cl)CC1 (stereo not drawn) | 19300 nM (active)
15 | O=C(CCCCCCC(=O)Nc1ccccc1)NO | 4850 nM (active)
16 | Cc1cnc(Nc2ccc(CN3CCOCC3)cc2)nc1Nc1cccc(S(=O)(=O)NC(C)(C)C)c1 | 243 nM (active)
17 | Cc1ccc(C(=O)Nc2cccc(C(F)(F)F)c2)cc1-c1ccc2nc(NCCN3CCOCC3)ncc2c1 | 4850 nM (active)
18 | Cc1ccc(C(N)=O)cc1Nc1nccc(-c2cn(C(C)C)c3cnccc23)n1 | 9680 nM (active)
19 | Cc1ccc2nc(N)[nH]c(=O)c2c1Sc1ccncc1 | inactive
20 | CCC1C(=O)N(C)c2cnc(Nc3ccc(C(=O)NC4CCN(C)CC4)cc3OC)nc2N1C1CCCC1 (stereo not drawn) | 1930 nM (active)
21 | Cc1ccc(C(=O)Nc2ccc(CN3CCN(C)CC3)c(C(F)(F)F)c2)cc1C#Cc1cnc2cccnn12 | 1220 nM (active)
22 | CCN1CCN(Cc2ccc(-c3cc4c(NC(C)c5ccccc5)ncnc4[nH]3)cc2)CC1 (stereo not drawn) | 1720 nM (active)
23 | C#C[C@]1(O)CC[C@H]2[C@@H]3CCC4=CC(=O)CC[C@@H]4[C@H]3CC[C@@]21CC | inactive
24 | CN1CCCC(n2nc(Cc3ccc(Cl)cc3)c3ccccc3c2=O)CC1 (stereo not drawn) | 30600 nM (active)
25 | NS(=O)(=O)c1ccc(Nc2nc(OCC3CCCCC3)c3[nH]cnc3n2)cc1 | inactive
26 | CCc1cccc(CC)c1NC(=O)N1Cc2[nH]nc(NC(=O)c3ccc(N4CCN(C)CC4)cc3)c2C1 | 2730 nM (active)
27 | CC(C)C[C@H](NC(=O)[C@H](Cc1ccccc1)NC(=O)c1cnccn1)B(O)O | 96.8 nM (active)
28 | Nc1ccccc1NC(=O)c1ccc(CNc2nccc(-c3cccnc3)n2)cc1 | 2430 nM (active)
